Source: PubChem BioAssay AID435026 (Broad Institute, 2010)
Hit rate of the full screen: of about 1,000 compounds, about 410 (41%) were called active. The set was probably picked from earlier hits. These entries were drawn from the full list. Values without a mark were called inactive.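 The calls were made as follows: active = fitted half-maximal inhibitory concentration no more than tenfold above the top dose tested; inconclusive = flat fit with 30 to 70% activity, or poor fit; inactive = half-maximal concentration beyond tenfold above the top dose.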

experiment: YIC intramolecular FRET probe signal interference, dose response, counter-screen for RanGTP-importin-beta inhibitor project, biochemical, fluorescence FRET (AID 435026); conditions: Purified YIC probe, intramolecular FRET ratio YFP/CFP

SMILES	IC50
COc1ccc(CCn2c(=N)c(C(=O)NCc3ccco3)cc3c(=O)n4cccc(C)c4nc32)cc1	50.2 µM (active)
O=C(NNc1c2ccccc2nc2ccccc12)c1cc2ccccc2cc1O	> 50 µM
COc1cccc(C(=O)c2cc3ccc(O)cc3oc2=O)c1	28.1 µM (active)
C/C(=N\N)c1c(-c2ccccc2)c2cc(Br)ccc2[nH]c1=O	> 50 µM
CCN(CC)c1nc(-c2ccccc2)cc(C(F)(F)F)c1C#N	9.38 µM (active)
Oc1c(CN2CCN(c3ccc(F)cc3)CC2)cc(Cl)c2cccnc12	> 50 µM
CCCOc1ccc(Cn2ccnc2)cc1[N+](=O)[O-]	> 50 µM
CCOc1ccc(N=Cc2c(O)n(-c3cccc(C)n3)c(=O)c3ccccc23)cc1	34.7 µM (active)
N#C/C(=C/c1ccc(N2CCOCC2)o1)C(=O)N1CCOCC1	5.08 µM (active)
CC1CC(=O)N(CC(=O)Nc2cccc(Cl)c2)c2ccccc2S1(=O)=O (configuration not stated)	> 50 µM
OCCNCc1cccc(OCc2ccccc2Cl)c1	> 50 µM
N#Cc1c(N)n(CCOC(=O)c2ccc(Cl)cc2)c2nc3ccccc3nc12	3.73 µM (active)
CCOC(=O)c1oc2c(CN3CCN(CCO)CC3)c(O)c(CC)cc2c(=O)c1-c1nc2ccccc2s1	29.2 µM (active)
N#C/C(=C/c1ccc(N2CCCCC2)o1)C(=O)NCCc1c[nH]c2ccccc12	0.753 µM (active)
O=C(Nc1ccccc1-c1ccccc1)c1cccs1	> 50 µM
COc1ccc(-n2cnc3cc(NCc4ccco4)ccc32)cc1	> 50 µM
CCN(CCO)C(=S)Nc1cc(C(=O)OC)ccc1C(=O)OC	> 50 µM
CC(=O)c1cc(C#N)c(N2CC(C)OC(C)C2)nc1C (configuration not stated)	> 50 µM
CC(=O)N1CCc2c(sc(NC(=O)CCS(=O)(=O)c3ccc(C)cc3)c2C(N)=O)C1	38 µM (active)
CC(C)C1C2=C(CC(C)(C)CC2=O)ON1c1ccccc1 (configuration not stated)	> 50 µM
O=c1cc(CN2CCN(S(=O)(=O)/C=C/c3ccccc3)CC2)c2ccc(O)cc2o1	44.1 µM (active)
COc1ccc(C(=O)Cc2cnn(-c3ccccc3)c2)c(O)c1	> 50 µM
CNC(=O)c1cc2c(ccc3ccccc32)oc1=N	7.06 µM (active)
Cc1ccc(NC(=S)NCCN2CCOCC2)cc1	> 50 µM

SMILES	IC50
CCC(=O)Nc1c(S(=O)(=O)c2ccccc2)c2nc3ccccc3nc2n1Cc1ccccc1	17.3 µM (active)
CC(OC(=O)CNC(=O)c1cccc(F)c1)C(=O)NC1CCCCC1C (configuration not stated)	> 50 µM
CCCNS(=O)(=O)c1ccc2c(c1)CCCN2C(C)=O	> 50 µM
CC1CN(c2cc(=O)n(-c3cccc(Br)c3)c(=O)[nH]2)CC(C)O1 (configuration not stated)	> 50 µM
CN1CCN(c2cc(=O)n(-c3ccc(Cl)cc3)c(=O)[nH]2)CC1	> 50 µM
Cc1ccc(N2CCN(c3ccc(C)cc3)C2c2ccccn2)cc1	> 50 µM
COC(=O)c1ccc2c(C(C)(C)O)c(C(C)(C)O)[nH]c2c1	> 50 µM
CCN1CCc2nc(NC(=O)c3cc(F)c(F)cc3Cl)sc2C1	> 50 µM
COc1cc(SC)ccc1C(=O)Nc1nc(C)cs1	> 50 µM
CC(=O)c1ccc(-c2ccc(Cn3c(C)nc4cc(N)c(C)nc43)cc2)cc1	> 50 µM
Cc1nc2ccccc2c2oc(C(=O)NCCCN3CCC(C)CC3)cc12	> 50 µM
Cc1cc(O)ccc1NC1=CC(=O)CC(C)(C)C1	> 50 µM
COc1ccc(C(=O)C[n+]2ccc(N)c(C)c2C)cc1	> 50 µM
CN(C)CCCn1c(N)c(C#N)c2nc(C#N)c(C#N)nc21	25 µM (active)
CCOC(=O)c1c(C)oc2cc(Br)c(OCC(N)=O)cc12	> 50 µM
CCN(CC(=O)Nc1cccc(S(=O)(=O)N2CCCCC2)c1)Cc1ccccc1	> 50 µM
COC(=O)c1cc2c(ccn2C)n1C	> 50 µM
Cc1ccc(-n2c(=O)c(C#N)cc3c(=O)n4ccccc4nc32)cc1C	1.78 µM (active)
CC1(C)CC(=O)NC=C(c2ccccc2)C1	> 50 µM
CCN1C(=O)/C(=C2/Sc3ccccc3N2CCCS(=O)(=O)O)SC1=S	15 µM (active)
CCCC(C)c1nnc(NC(=O)C2CC(=O)N(c3ccc(OCC)cc3)C2)s1 (configuration not stated)	> 50 µM
CCn1c2ccccc2c2cc(NC(=O)CNC)ccc21	> 50 µM
N#C/C(=C\c1ccc(N2CCOCC2)o1)C(=O)N1CCOCC1	5.73 µM (active)
